Screens as filed in PubChem BioAssay.
The list is not random: actives were taken first. Their share in the collection is about 18%.
IL1B secr inh = inhibitors of inflammasome signaling (IL-1 beta secretion); THP-1 LPS/ATP IL-1B secretion, AlphaLISA, 16 h; stronger effect = lower value; activity change, % at 57.5 µM; 4.7% of 360,000 active; AID 743279; in the data active = activity change below about -50%; inconclusive = mostly about -30% to -49%
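Secreted IL-1B measured by AlphaLISA bead assay after 16 h compound exposure of THP-1 cells; compounds (final up to 57.5 uM) added 1 h before LPS (250 ng/mL) and ATP (1.25 mM) stimulation; lower signal means less secretion.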
DT40 TDP1 no CPT = qHTS for Inhibitors of human tyrosyl-DNA phosphodiesterase 1 (TDP1): qHTS in cells in absence of CPT. DT40 Tdp1-/- hTDP1 cells, no CPT, ATP luminescence, 48 h. Potency, µM (titrated, usually from 46.2 µM), actives largely listed as inhibitors. 15% of 420,000 active. AID 686978, 2013; note: nearly all actives have a fitted effect of over 55% in size
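Luminescent ATP content (CellTiter-Glo) served as the growth readout. Knockout chicken DT40 cells expressing human TDP1 were exposed to compounds without camptothecin for a minimum 48 hr at 37 °C.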
RORgamma inh = blocks mouse ROR gamma transcriptional activity. P51450. Drosophila S2 Gal4-RORgamma UAS-luciferase reporter, 20 h. Potency, µM (titrated, usually from 53.6 µM), usual class: inhibitors. 5.4% of 310,000 active. AID 2551; note: nearly all actives have a fitted effect of over 60% in size
Target sequence (P51450 whole entry, looked up, the tested form may be a part): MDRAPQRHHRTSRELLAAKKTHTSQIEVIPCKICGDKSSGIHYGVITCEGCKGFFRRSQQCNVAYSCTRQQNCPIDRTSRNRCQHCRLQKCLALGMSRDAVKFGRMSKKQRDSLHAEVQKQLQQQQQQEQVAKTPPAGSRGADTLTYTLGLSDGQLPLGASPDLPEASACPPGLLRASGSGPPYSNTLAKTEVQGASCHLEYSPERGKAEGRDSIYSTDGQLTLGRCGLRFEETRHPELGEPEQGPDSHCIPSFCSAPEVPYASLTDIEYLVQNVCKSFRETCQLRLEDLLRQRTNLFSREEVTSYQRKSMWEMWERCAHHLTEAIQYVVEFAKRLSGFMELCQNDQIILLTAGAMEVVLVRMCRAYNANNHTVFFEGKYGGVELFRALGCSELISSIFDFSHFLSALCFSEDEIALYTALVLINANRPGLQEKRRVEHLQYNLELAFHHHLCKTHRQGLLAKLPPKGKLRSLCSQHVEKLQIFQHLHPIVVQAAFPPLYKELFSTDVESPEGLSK
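Read-out: Photinus luciferase luminescence; inhibitors lower reporter signal. Insect Schneider cells with Gal4-ROR gamma fusion under metallothionein promoter, UAS reporter; 700 uM final copper sulfate induction, 20 hr, ambient temperature.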
LDHA inh = blocks human lactate dehydrogenase A; activity change, % (values are at about 110 or 230 µM); AID 1347041; 0.15% of 480,000 active; purified LDHA, NADH/diaphorase-resazurin fluorescence; stronger effect = lower value; in the data active = activity change below about -30%; inconclusive = mostly about -25% to -30%
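Enzyme activity of human lactate dehydrogenase 5 (2 nM; 0.06 mM NADH, 0.2 mM pyruvate, 5 min, RT) is measured via a resazurin/diaphorase fluorescence readout of residual NADH.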
VP16 counter = Gal4-VP16 reporter inhibition counter-screen. Potency, µM (titrated, usually from 53.6 µM), most hits filed as inhibitors. Drosophila S2 Gal4-VP16 UAS-luciferase, luminescence, 20 h. AID 2546. 3.5% of 310,000 active;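 note: Gal4-VP16 expression switched on by copper sulfate through the metallothionein promoter; nearly all actives have a fitted effect of over 50% in size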
DT40 TDP1 CPT = DT40-hTDP1 cell growth loss with CPT | chicken DT40 Tdp1-/-;hTDP1 cells + 20 nM CPT, ATP luminescence, 48 h | 12% of 420,000 active | Potency, µM (highest dose often 46.2 µM), most hits filed as inhibitors; note: nearly all actives have a fitted effect of over 55% in size
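Chicken DT40 Tdp1-/- cells complemented with human TDP1, 400 cells/well, exposed to compounds plus 20 nM camptothecin for at least 48 h at 37 C; viability read as ATP content by CellTiter-Glo luminescence.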
A number is an active result; n = inactive; u = inconclusive; x = not tested or not shown. Unless noted, calls come from the whole dose curve; as a rule, active = well fitted curve in the direction sought with a large enough effect; inconclusive = small, poorly fitted or top-dose-only effect, or another doubt; inactive = no such curve, though single readings can be large; an effect the other way counts as inactive or inconclusive.

SMILES | IL1B secr inh | DT40 TDP1 no CPT | RORgamma inh | LDHA inh | VP16 counter | DT40 TDP1 CPT
Cc1ccc2nc(SCC(=O)NC(=O)NCc3ccco3)[nH]c2c1 | n | n | n | n | 18µM | n
Cc1ccc(OCC(=O)N(Cc2ccco2)c2ccccn2)cc1 | x | n | x | n | x | u
Cc1ccc(-n2ncc(C(=O)N3CCN(C4CCCCC4)CC3)c2C2CCN(C(=O)OC(C)(C)C)CC2)cc1C | x | 7.3µM | x | n | x | 8.2µM
CCN1CCN(S(=O)(=O)c2ccc(Cl)c(C(=O)N(C)Cc3ccc(C(C)(C)C)cc3)c2)CC1 | n | 12µM | x | n | x | u
CCN(CC)c1ccc(/C=C(/C#N)c2nc3ccc(C)cc3[nH]2)c(OC(C)C)c1 | u | 21µM | n | n | n | 15µM
Cc1ccc(C)c(N2CC(c3nc4ccccc4[nH]3)CC2=O)c1 (stereo unspecified) | x | x | x | n | x | x
CC(CN(C)Cc1ccccc1)OC(=O)c1ccc(F)cc1 (stereo unspecified) | n | 10.3µM | n | n | n | 14.6µM
O=C(N/N=C/c1ccccc1)c1[nH]c2ccc(Br)cc2c1-c1ccccc1 | n | 1.16µM | u | n | u | 1.16µM
O=C(CC(C(=O)O)n1ccnc1)c1ccc(Cl)cc1 (stereo unspecified) | x | 7.1µM | x | n | x | 7.1µM
CCC[C@H]1COCCS(=O)(=O)N1Cc1ccc(Br)cc1 | x | 11.2µM | n | x | n | u
CCOc1ccccc1NC(=S)NC(=O)c1ccco1 | n | n | x | n | x | n
CC(=O)c1ccc(NC(=O)c2nc(-c3ccccc3)n(-c3ccccc3)n2)cc1 | x | 21µM | x | n | x | u
O=C(NCCc1nc2ccccc2n1CCCOc1ccc(Cl)cc1)C1CCCCC1 | x | u | x | n | x | u
CN(Cc1cnn(-c2ccccc2)c1)C(=O)c1ccc(S(=O)(=O)NCc2ccco2)cc1 | n | u | x | n | x | n
COC(=O)c1c(-c2ccc(Cl)cc2)noc1N1CCN(c2cccc(C(F)(F)F)c2)CC1 | x | 23µM | x | n | x | 15µM
Cc1ccc(N2CCN(C(=O)c3cnn(-c4ccc(C)c(C)c4)c3C3CCNCC3)CC2)c(C)c1 | x | 6.5µM | x | n | x | 6.5µM
COc1ccc(NC(=O)C(C)SCCO)cc1Cl (stereo unspecified) | x | x | x | n | x | x
CCn1c2c(c(=N)c3c1CCC3)CCCC2 | n | 9.2µM | n | n | n | u
Cc1nn(CC(=O)Nc2cccc(C(F)(F)F)c2)c(=O)c2cccn12 | n | n | n | n | n | u
CC(C)NC(=O)N1Cc2cc(C(=O)NC3CCCC3)nc(-c3cccc(-c4cccnc4)c3)c2[C@@H]1CCO | n | 13µM | x | n | x | u
O=C(Cn1ccc2cc(S(=O)(=O)N3CCCCCC3)ccc21)NCc1cccc(Cl)c1 | x | 18µM | x | n | x | u
CCOC(=O)C1=CN(Cc2ccc(F)cc2)C=C(C(=O)OCC)C1c1cccc(O)c1 | x | x | x | n | x | x
COc1ccc(CN2CCN(Cc3csc(C(C)=O)c3)CC2CCO)c(C)c1C (stereo unspecified) | n | 10µM | n | n | n | n
CCCCN1C(=O)c2ccc(C(=O)OCc3csc(Nc4ccc(C)cc4)n3)cc2C1=O | x | x | x | n | x | x
C=CCN(c1ccccc1)S(=O)(=O)c1cccc(C(=O)NCC(c2ccccc2OC)N2CCCC2)c1 (stereo unspecified) | u | 18µM | x | n | x | 18µM
SMILES | IL1B secr inh | DT40 TDP1 no CPT | RORgamma inh | LDHA inh | VP16 counter | DT40 TDP1 CPT
Cc1ccc(-c2cc(Nc3ccccc3C(F)(F)F)nc(C)n2)cc1 | x | x | x | n | x | x
CC(C)CCCNC(=O)c1cn(C)c2ccccc12 | x | x | x | n | x | x
CCC(CC)C(=O)NCc1ccc2c(c1)cc(C)n2C | n | u | n | n | n | 10µM
Cc1cc(Cl)cc(Br)c1OCCCNCC(C)O (stereo unspecified) | n | u | n | n | n | n
Cn1c(Br)nc2c1c(=O)n(Cc1ccccc1Cl)c(=O)n2C | x | x | x | n | x | x
COc1ccccc1NC(=O)CSc1n[nH]c(-c2ccccn2)n1 | n | 14.6µM | 6.31µM | n | 5.01µM | u
Cc1ccc(S(=O)(=O)N=Nc2c(O)[nH]c3ccccc23)cc1C | n | n | n | -36.1 | n | n
OCC1(Cc2ccccc2)CCN(CCCC2CCCC2)CC1 | n | u | n | n | n | u
O=C(/C=C\c1cn(-c2ccccc2)nc1-c1ccc2c(c1)OCCO2)N1CCOCC1 | n | 10µM | n | n | n | u
COc1cc(SSc2cc(OC)cc([N+](=O)[O-])c2N)c(N)c([N+](=O)[O-])c1 | -77 | 4.1µM | u | n | n | 4.6µM
CC1CCCN(C(=O)c2ccccc2NS(=O)(=O)c2cccc(C(F)(F)F)c2)C1 (stereo unspecified) | x | x | x | n | x | x
COc1ccc(S(=O)(=O)N(C)C[C@H]2Oc3ccc(NC(=O)Cc4cn(C)c5ccccc45)cc3C(=O)N([C@@H](C)CO)C[C@@H]2C)cc1 | n | 15µM | x | n | x | u
CCN(Cc1cc(=O)n2cc(Cl)c(C)c(Cl)c2n1)Cc1nc2ccccc2c(=O)[nH]1 | n | 18.4µM | 12.6µM | n | u | n
Cc1cc(-c2nc3c(c(=O)[nH]c(=O)n3Cc3ccccc3)n2CC2CCCO2)cc(C)c1O (stereo unspecified) | x | x | x | n | x | x
CCC(C)(C)NC(=O)C(c1ccc(F)cc1)N(Cc1ccco1)C(=O)c1snc(C(N)=O)c1N (stereo unspecified) | n | n | n | n | n | u
CC(=O)N(C)C1=C(N2CCOCC2)C(=O)c2ccccc2C1=O | -93.9 | 0.164µM | 8.91µM | n | u | 0.184µM
CC(NC(=O)Cc1cccs1)C(c1cccs1)N1CCN(c2ccccc2)CC1 (stereo unspecified) | n | u | x | n | x | u
COc1ccc(NC(=O)c2sc3ncnc(N(C)c4ccccc4)c3c2C)cc1Cl | x | x | x | n | x | x
Cc1cccc(C(C)C)c1NC(=O)COc1ncnc2ccccc12 | x | x | x | n | x | x
Cc1nn(-c2ncnc3nc[nH]c23)c2c1C(c1ccc(F)c(F)c1)CC(=O)N2 (stereo unspecified) | x | x | x | n | x | x
O=C(N/N=C/c1ccc[nH]1)c1ccc(COc2cccc3cccnc23)cc1 | -89 | n | 13µM | n | 14µM | n
N#Cc1nc(-c2cccc(Cl)c2)oc1NCCCn1ccnc1 | x | x | x | n | x | x
Cc1cc(C)c(NC(=O)CN(C)C(=O)c2cc(=O)c3ccccc3o2)c(C)c1 | x | x | x | n | x | x
